Measurements published in the supplement of paper PMC8975748.
Where a name gives a salt, the structure may show the parent alone. ± gives the standard deviation of the averaged measurements.

Assays:
[1] = tested on: Saccharomyces cerevisiae BY4741 SeMeCo community; assay: mean cell size (pixel area) (pixels); higher = larger cells; settings: 10 µM; 24 h; SM minimal medium
In short: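 Mean cell pixel area per well was determined by automated confocal microscopy with Harmony analysis of paraformaldehyde-fixed cells. The cells, a Saccharomyces cerevisiae BY4741 community of four plasmids that each complement one auxotrophy and carry a fluorescent marker, were incubated for 24 h with drug at a final 10 µM in SM medium in 384-well plates. Numbers are averaged over 3 replicates. Same SeMeCo high-content imaging drug screen: Selleck FDA-approved drugs at 10 µM, 24 h in SM medium, 384-well plates, 3 replicates.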

[2] = tested on: Saccharomyces cerevisiae BY4741 SeMeCo community; assay: z-score of prototroph abundance vs DMSO median; higher = larger share of this subpopulation than in DMSO controls; settings: 10 µM; 24 h; SM minimal medium; subpopulation (auxotrophy): Prototroph
In short: (§1)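 Scoring was based on each subpopulation's abundance, expressed as a z-score against the vehicle-well median. A Saccharomyces cerevisiae BY4741 community with four plasmids, each restoring one auxotrophy and encoding a distinct fluorescent protein, was pre-grown overnight to OD600 1.0, diluted to 0.3, and added at 70 µl to 384-well plates acoustically predosed with library drugs (10 µM final). It then grew 24 h in minimal SM medium before paraformaldehyde fixation and automated confocal microscopy, with single-auxotroph fluorescent strains setting thresholds and autofluorescence correction.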

[3] = tested on: Saccharomyces cerevisiae BY4741 SeMeCo community; assay: z-score of subpopulation abundance vs DMSO median, subpopulation auxotrophic for M; higher = larger share of this subpopulation than in DMSO controls; settings: 10 µM; 24 h; SM minimal medium; subpopulation (auxotrophy): M
In short: as §1

[4] = tested on: Saccharomyces cerevisiae BY4741 SeMeCo community; assay: z-score of subpopulation abundance vs DMSO median, subpopulation auxotrophic for L; higher = larger share of this subpopulation than in DMSO controls; settings: 10 µM; 24 h; SM minimal medium; subpopulation (auxotrophy): L
In short: as §1

[5] = tested on: Saccharomyces cerevisiae BY4741 SeMeCo community; assay: z-score of subpopulation abundance vs DMSO median, subpopulation auxotrophic for U; higher = larger share of this subpopulation than in DMSO controls; settings: 10 µM; 24 h; SM minimal medium; subpopulation (auxotrophy): U
In short: as §1

[6] = tested on: Saccharomyces cerevisiae BY4741 SeMeCo community; assay: z-score of subpopulation abundance vs DMSO median, subpopulation auxotrophic for LU; higher = larger share of this subpopulation than in DMSO controls; settings: 10 µM; 24 h; SM minimal medium; subpopulation (auxotrophy): LU
In short: as §1

[7] = tested on: Saccharomyces cerevisiae BY4741 SeMeCo community; assay: z-score of subpopulation abundance vs DMSO median, subpopulation auxotrophic for LM; higher = larger share of this subpopulation than in DMSO controls; settings: 10 µM; 24 h; SM minimal medium; subpopulation (auxotrophy): LM
In short: as §1

[8] = tested on: Saccharomyces cerevisiae BY4741 SeMeCo community; assay: z-score of subpopulation abundance vs DMSO median, subpopulation auxotrophic for HM; higher = larger share of this subpopulation than in DMSO controls; settings: 10 µM; 24 h; SM minimal medium; subpopulation (auxotrophy): HM
In short: as §1

[9] = tested on: Saccharomyces cerevisiae BY4741 SeMeCo community; assay: z-score of subpopulation abundance vs DMSO median, subpopulation auxotrophic for HU; higher = larger share of this subpopulation than in DMSO controls; settings: 10 µM; 24 h; SM minimal medium; subpopulation (auxotrophy): HU
In short: as §1

[10] = tested on: Saccharomyces cerevisiae BY4741 SeMeCo community; assay: z-score of subpopulation abundance vs DMSO median, subpopulation auxotrophic for UM; higher = larger share of this subpopulation than in DMSO controls; settings: 10 µM; 24 h; SM minimal medium; subpopulation (auxotrophy): UM
In short: as §1

[11] = tested on: Saccharomyces cerevisiae BY4741 SeMeCo community; assay: z-score of subpopulation abundance vs DMSO median, subpopulation auxotrophic for HL; higher = larger share of this subpopulation than in DMSO controls; settings: 10 µM; 24 h; SM minimal medium; subpopulation (auxotrophy): HL
In short: as §1

[12] = tested on: Saccharomyces cerevisiae BY4741 SeMeCo community; assay: z-score of subpopulation abundance vs DMSO median, subpopulation auxotrophic for HLU; higher = larger share of this subpopulation than in DMSO controls; settings: 10 µM; 24 h; SM minimal medium; subpopulation (auxotrophy): HLU
In short: as §1

[13] = tested on: Saccharomyces cerevisiae BY4741 SeMeCo community; assay: z-score of subpopulation abundance vs DMSO median, subpopulation auxotrophic for HLM; higher = larger share of this subpopulation than in DMSO controls; settings: 10 µM; 24 h; SM minimal medium; subpopulation (auxotrophy): HLM
In short: as §1

[14] = tested on: Saccharomyces cerevisiae BY4741 SeMeCo community; assay: z-score of subpopulation abundance vs DMSO median, subpopulation auxotrophic for HUM; higher = larger share of this subpopulation than in DMSO controls; settings: 10 µM; 24 h; SM minimal medium; subpopulation (auxotrophy): HUM
In short: as §1

[15] = tested on: Saccharomyces cerevisiae BY4741 SeMeCo community; assay: z-score of subpopulation abundance vs DMSO median, subpopulation auxotrophic for LUM; higher = larger share of this subpopulation than in DMSO controls; settings: 10 µM; 24 h; SM minimal medium; subpopulation (auxotrophy): LUM
In short: as §1

[16] = tested on: Saccharomyces cerevisiae BY4741 SeMeCo community; assay: z-score of subpopulation abundance vs DMSO median, subpopulation auxotrophic for HLUM; higher = larger share of this subpopulation than in DMSO controls; settings: 10 µM; 24 h; SM minimal medium; subpopulation (auxotrophy): HLUM
In short: as §1

[17] = tested on: Saccharomyces cerevisiae BY4741 SeMeCo community; assay: z-score of subpopulation abundance vs DMSO median, subpopulation auxotrophic for H; higher = larger share of this subpopulation than in DMSO controls; settings: 10 µM; 24 h; SM minimal medium; subpopulation (auxotrophy): H
In short: as §1

SMILES	mean cell size [1]	z-score of prototroph abundance [2]	z-score of subpopulation abundance [3]	z-score of subpopulation abundance [4]	z-score of subpopulation abundance [5]	z-score of subpopulation abundance [6]	z-score of subpopulation abundance [7]	z-score of subpopulation abundance [8]	z-score of subpopulation abundance [9]	z-score of subpopulation abundance [10]	z-score of subpopulation abundance [11]	z-score of subpopulation abundance [12]	z-score of subpopulation abundance [13]	z-score of subpopulation abundance [14]	z-score of subpopulation abundance [15]	z-score of subpopulation abundance [16]	z-score of subpopulation abundance [17]
CC1=Nc2ccc(Cl)cc2S(=O)(=O)N1 [Diazoxide]	12.4 ± 0.1	0.72	-0.76	-0.67	0.16	-0.67	-1.03	-0.62	-0.17	-0.03	-0.72	-0.88	-1.55	-0.41	-0.9	-1.32	
Cn1nnnc1SCC1=C(C(=O)O)N2C(=O)[C@@H](NC(=O)[C@H](OC=O)c3ccccc3)[C@H]2SC1 [Cefamandole nafate]	12.6 ± 0.23	-0.92	0.49	0.3	0.1	-1.46	0.72	0.71	0.51	2.08	0.65	0.38	-0.57	-0.54	0.16	0.78	0.14
COc1ccnc(C[S+]([O-])c2nc3cc(-n4cccc4)ccc3[nH]2)c1C (stereo not drawn) [Ilaprazole sodium]	12.7 ± 0.23	-0.81	1.1	1.32	-1.54	-0.87	1.43	1.14	-0.9	-1.01	6.22	2.72	3.01	0.43	0.43	0.94	5.12
CO/N=C(\C(=O)N[C@@H]1C(=O)N2C(C(=O)O)=C(COC(C)=O)CS[C@H]12)c1csc(N)n1 [Cefotaxime sodium]	12.36 ± 0.028	-0.43	0.24	-0.14	1.03	0.37	1.08	-0.37	-0.11	0.17	-0.46	0.33	0	-0.16	0.05	0.47	-0.66
COc1ccc2cc([C@H](C)C(=O)O)ccc2c1 [Naproxen]	13 ± 0.17	2.14	-1.11	-0.03	-1.21	-1.6	-0.86	-0.37	-1.2	-2.93	0.23	-0.86	1.33	-1.97	-0.97	-0.08	0.45
Cc1cc2c(s1)Nc1ccccc1N=C2N1CCN(C)CC1 [Olanzapine]	12.5 ± 0.2	0.17	0.84	-0.11	-0.29	-0.6	0.65	0.2	0.19	0.07	-0.15	0.07	-0.05	-0.5	-0.6	0.21	-0.12
CO[C@@]1(NC(=O)CSC[C@@H](N)C(=O)O)C(=O)N2C(C(=O)O)=C(CSc3nnnn3C)CS[C@@H]21 [Cefminox Sodium]	12.6 ± 0.55	-0.58	-0.58	1.5	0.77	0.8	-0.15	-0.24	0.16	0	1.62	0.47	3.56	-0.35	-0.31	-0.45	1.45
CC(C)NC(=N)NC(=N)Nc1ccc(Cl)cc1 [Proguanil]	12.3 ± 0.13	0	0.65	-1.12	1.07	-0.48	0.02	0.11	-0.55	0.61	-0.81	-0.46	-0.27	-0.17	-0.3	-0.44	-0.88
Fc1ccc([C@@H]2CCNC[C@H]2COc2ccc3c(c2)OCO3)cc1 [Paroxetine HCl]	12.47 ± 0.086	0.34	-0.31	-0.43	0.75	-0.16	-0.61	-0.49	-1.01	-0.16	0.14	-0.09	0.16	-0.39	-1.08	0.06	
COC(=O)C1=C(C)NC(C)=C(C(=O)OCCN2CCN(C(c3ccccc3)c3ccccc3)CC2)C1c1cccc([N+](=O)[O-])c1 (stereo not drawn) [Manidipine]	12 ± 0.18	-1.43	1.78	0.96	-1.02	-1.04	2.53	2.14	0.65	-0.6	2.76	1.73	0.64	2.11	0.72	0.6	2.53
C[C@@H](O)[C@H]1C(=O)N2C(C(=O)[O-])=C(SC3Cn4cnc[n+]4C3)[C@H](C)[C@H]12 (stereo partly drawn) [Biapenem]	12.11 ± 0.1	0.75	1.3	-0.66	-0.12	-1.32	-0.22	0.51	-0.36	-0.17	-0.48	-1.25	-0.52	-0.24	-0.49	-0.81	
COc1cc(N)c(Cl)cc1C(=O)NC1CCN(CCCOc2ccc(F)cc2)CC1OC (stereo not drawn) [Cisapride hydrate]	12.52 ± 0.044	-0.46	0.32	-0.75	0.95	0.83	-0.23	0.29	1.34	0.98	-0.17	0.05	0.12	0.84	-0.28	-0.3	0.05
CCN1CCC[C@H]1CNC(=O)c1cc(S(N)(=O)=O)ccc1OC [Levosulpiride]	12.5 ± 0.17	0.49	-0.33	-0.4	0.41	0.1	-0.65	-0.96	-0.27	0.08	-0.21	-1.02	-0.19	0.24	0.3	-0.54	-0.73
